Inconclusive results are not listed. Active and inactive are the calls of the source. How the source made its calls: active means hit-call score of the fitted dose curve at least 0.9, where 1 is the maximum; inconclusive means response in the unintended direction; inactive means score below 0.9.

The test can be described thus: IUF_NPC2-5_cytotoxicity_72hr: Cytotoxicity Assessment at 72 hours in the Leibniz Research Institute for Environmental Medicine (IUF) Neural Progenitor Cell Migration and Differentiation Assay for Cytotoxicity (NPC2-5) (AID 2284306).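 Further: LDH release into supernatant measured by resorufin fluorescence marking membrane damage.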 The method, then:
IUF_NPC2-5 is a cell-based, multiplexed assay that uses hNPC, a human primary neural progenitor cells, with measurements taken at 72 or 120 hours after chemical dosing in a 96-well plate. Human neural progenitor cells (hNPC) are generated from human fetal brain cortex at gestational week (GW) 16-19. In the neural progenitor cell migration and differentiation assay (NPC2-5), hNPCs grown as spheres are plated on an extracellular matrix and migrate and differentiate out of the sphere core. The processes radial glia migration, neuronal and oligodendrocyte migration as well as neuronal differentiation, neuronal morphology and oligodendrocyte differentiation are studied using automated phase contrast imaging and automated fluorescence imaging in combination with high content image analysis. In parallel, the cell viability is assessed using an alamar blue viability assay and the cytotoxicity using a lactate dehydrogenase dependent membrane integrity assay.IUF_NPC2-5_cytotoxicity_72hr is one of 12 assay components measured from the IUF_NPC2-5 assay. It is designed to measure the cytotoxicity at 72 hr as assessed by membrane integrity related to the LDH dependent reduction of resazurin to resorufin in the supernatant of each well. The cytotoxicity is measured as fluorescence signal (relative fluorescence unit) in a multiplate reader. Data from the IUF_NPC2-5_cytotoxicity_72hr component was analyzed at the endpoint IUF_NPC2-5_cytotoxicity_72hr in the positive analysis fitting direction relative to the dynamic range and baseline of activity. Using a type of viability reporter, gain-of-signal activity can be used to understand cytotoxicity effects.
Culture protocol: After the cell expansion period the cells are cultured for up to four weeks in which they are passaged every week as described in 3.6. Between one to three days after passaging spheres at a size of 0.3 mm are picked for the test method. For the assessment of neural progenitor cell migration and differentiation, the spheres are plated on poly-D-lysine/laminin coated 96-well flat bottom plates in differentiation medium (N2) to initiate migration and differentiation. Thereby one 0.3 mm big sphere is plated in the middle of a well. The differentiation medium consists of DMEM and Ham's F12 at a ratio of 3 to 1 supplemented with 1% N2 and 1% penicillin and streptomycin. Within 5 days NPCs radially migrate out of the sphere core and differentiate into radial glia cells (nestin positive), neurons (TUBB3 positive), oligodendrocytes (O4 positive) and astrocytes (GFAP positive). Cultivation during the test method is performed at 37C and 5% CO2 at a ph of 7.2-7.6.Exposure: 0.3 mm big hNPC are plated in the already prepared test conditions. Exposure starts at day 0 of differentiation and is continued over five days of differentiation until the experiment is terminated. Cells are fed with fresh medium at day 3 of differentiation. Therefore, half of the test condition solution (e.g. solvent control or compound dilution) is replaced by freshly prepared test condition solution.Test Method: Migration distance and cytotoxicity is determined after 72 hours based on brightfield images of each well. The assay is terminated by the assessment of cell viability and cytotoxicity as well as cell fixation after 120 h. Immunocytochemistry is performed for Hoechst positive nuclei, TUBB3 positive neurons and O4 positive oligodendrocytes. On the ICC images, migration after 120 hours, neuronal and oligodendrocyte number, neuronal morphology and neuron/oligodendrocyte specific migration is assessed. immunocytochemical staining (ICC) generates an image for each sphere. The plates are scanned using an automated high content imaging device and all nuclei and their positions are determined automatically based on their intensity and size. Images are imported to the Omnisphero software to run the image analysis that measures the following endpoints. […]
For `O=C1CC2(CCCC2)CC(=O)N1CCCCN1CCN(c2ncccn2)CC1`, the compound was called inactive. Same read-out and setting: next, `CC(=O)N[C@@H](CC(=O)O)C(=O)O`: “inactive”; `C[C@@H]1CCO[C@H]2Cn3cc(C(=O)NCc4ccc(F)cc4F)c(=O)c(O)c3C(=O)N12`: “inactive”; `BrC1CC(Br)CC(Br)CC(Br)CC(Br)CC(Br)C1` (stereo not given): “inactive”.

For `C[C@@H]1CC[C@@H](C(C)(C)O)[C@H](O)C1`, the outcome was inactive. Still for that read-out and setting: the entry for `CC(C)O` is “inactive”; for `CCCCCC=C(C)C(CC)CCO` (stereo not given) it is “inactive”; for `CCCCOCCOP(=O)(O)OCCOCCCC` it is “inactive”. Still for that read-out and setting: next, `Cc1[nH]n(C)c(=O)c1C(=O)c1ccc(C(F)(F)F)cc1S(C)(=O)=O`: “inactive”. Still for that read-out and setting: next, `CCc1ccccc1`: “inactive”. With `F`, the compound was called inactive.

The term AC50 denotes the concentration at which the activity in the assay is half-maximal. As to `CC(CNC(=S)[S-])NC(=S)[S-].[Zn+2]` (stereo not given), the AC50 was 60.5 µM (active). On to `CCCCCC(C)(CC)C(=O)NC` (stereo not given), for which the call was inactive. On the same count and under the same terms, the entry for `CC(C)c1nn(C(=O)NC(C)(C)C)c(=O)n1N` is “inactive”.

For the compound `CN(C)CCCn1cc(C2=C(c3c[nH]c4ccccc34)C(=O)NC2=O)c2ccccc21`, the AC50 was 13.9 µM (active).

Source of the values: PubChem BioAssay (EPA / NIEHS).
